High-throughput results as filed in PubChem.
Most compounds without a hit are left out; they make up all but 11% or so of the library.
HEK cytotox = kills HEK 293 cells; HEK 293 viability, ATP luminescence (CellTiter-Glo), 48-72 h; Potency, µM (top dose mostly 115 µM), usual class: inhibitors; actives 6.6% (n = 94,000); AID 1345083; further: nearly all actives have a fitted effect of over 60% in size
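250 HEK 293 cells/well; compound by pintool; incubated 48 or 72 hr at 37 degree Celsius; CellTiter-Glo added, 10 min RT, luminescence imaged.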
FLuc inh = inhibitors of firefly (Photinus pyralis) luciferase | P08659 | purified P. pyralis luciferase, luminescence, biochemical | Potency, µM (series often up to 115 µM), most hits filed as inhibitors | actives 2.5% (n = 76,000); further: nearly all actives have a fitted effect of over 65% in size
Target sequence (P08659 whole entry, looked up): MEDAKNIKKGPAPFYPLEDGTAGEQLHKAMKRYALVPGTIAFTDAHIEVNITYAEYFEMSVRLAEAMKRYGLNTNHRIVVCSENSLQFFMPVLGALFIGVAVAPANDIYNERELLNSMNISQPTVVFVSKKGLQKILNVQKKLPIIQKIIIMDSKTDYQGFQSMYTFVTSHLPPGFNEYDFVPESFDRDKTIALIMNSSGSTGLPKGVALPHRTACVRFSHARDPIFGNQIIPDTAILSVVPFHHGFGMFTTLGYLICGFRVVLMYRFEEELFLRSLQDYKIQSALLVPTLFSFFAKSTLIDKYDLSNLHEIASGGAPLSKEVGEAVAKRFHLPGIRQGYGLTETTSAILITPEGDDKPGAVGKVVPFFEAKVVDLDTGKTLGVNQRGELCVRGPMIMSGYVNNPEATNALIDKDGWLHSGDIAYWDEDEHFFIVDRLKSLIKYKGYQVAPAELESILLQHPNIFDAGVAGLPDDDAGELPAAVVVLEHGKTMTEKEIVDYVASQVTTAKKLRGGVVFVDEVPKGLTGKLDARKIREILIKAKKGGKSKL
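Cell-free enzyme assay, 10nM P. pyralis luciferase, luciferin and ATP each at 10uM. Inhibition profiled over a 6-point titration, read as luminescence.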
hNpr1 antagonist = antagonists of human natriuretic peptide receptor Npr1; actives 1.6% (n = 76,000); AID 1347048; Potency, µM (doses to about 46.3 µM), actives largely listed as inhibitors; HEK293 hNpr1 GloSensor cGMP, ANP-stimulated luminescence; P16066; calls by dose curve; further: nearly all actives have a fitted effect of over 60% in size
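Compound pre-incubated 30 min at room temperature on GloSensor-loaded HEK293 cells stably carrying hNpr1 and the pGS-40F cGMP biosensor. Stimulation uses hNppA at 0.1 nM final; luminescence is taken at baseline and 20 min post-agonist.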
NIH3T3 tox = NIH 3T3 cell cytotoxicity. actives 4.3% (n = 94,000). Potency, µM (doses to about 96.7 µM), hits mostly inhibitors. NIH 3T3 viability, CellTiter-Glo ATP luminescence, 48-72 h. AID 1345082; further: nearly all actives have a fitted effect of over 55% in size
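Cytotoxicity was measured by CellTiter-Glo ATP luminescence after 48 or 72 h compound exposure at 37 °C. Mouse NIH 3T3 fibroblasts were seeded at 400 cells/well and dosed by 23 nL pin transfer.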
A number is an active result. Unless noted, the call rests on the fitted dose curve; in most records, active means well fitted curve in the direction sought with a large enough effect; inconclusive means small, poorly fitted or top-dose-only effect, or another doubt; inactive means no such curve, though single readings can be large; an effect the other way counts as inactive or inconclusive.

For COc1ccc(-c2nc(CN3CCC(CO)CC3)c(C)o2)c2ccccc12 the results were HEK cytotox 20µM, FLuc inh inactive, hNpr1 antagonist inactive and NIH3T3 tox inconclusive.
`Cc1nn(-c2ccccc2)c2c1C(C)N(CC1CN(Cc3ccc(C(F)(F)F)cc3)C1)C2=O` (centres undefined) gave HEK cytotox 31.6µM and NIH3T3 tox 39.8µM.
`CN(Cc1cnn(C)c1)c1ccc(-c2nc(COc3ccccc3)no2)cn1` gave HEK cytotox inactive, FLuc inh inactive, hNpr1 antagonist inactive and NIH3T3 tox inactive.
Cc1nn(-c2ccc(C(C)C)cc2)c(C)c1[C@@H]1C=C[C@@H](NCc2ccc(F)cc2)C1 was read as HEK cytotox 8.9µM, FLuc inh 22µM, hNpr1 antagonist inconclusive and NIH3T3 tox 7.1µM.
For CCOc1ccccc1C(=O)N1CCN(c2cc(-c3ccc(Cl)cc3)[nH]n2)CC1 the results were HEK cytotox 35.5µM, FLuc inh inactive, hNpr1 antagonist inactive and NIH3T3 tox 17.8µM.
O=C(c1ccc(F)cc1)N1CCN(C(=O)c2nc3cccnc3n(C3CC3)c2=O)CC1 was read as HEK cytotox inactive and NIH3T3 tox inactive.
Screening Cc1nnc(-c2cc(C(=O)Nc3cccnc3)ccn2)n1CCc1ccccc1 returned HEK cytotox inactive, FLuc inh inactive, hNpr1 antagonist inactive and NIH3T3 tox inconclusive.
For COc1ccc(C(=O)N2CCC3(CC2)C(OC)C(=O)N3c2cccc(F)c2)c(OC)c1 (centres undefined) the results were HEK cytotox inconclusive, FLuc inh inactive, hNpr1 antagonist inactive and NIH3T3 tox inactive.
COc1ccccc1CCN1Cc2cc(NC(=O)Cc3cccs3)ccc2OC(C)C1=O (centres undefined) was read as HEK cytotox inconclusive, FLuc inh inactive, hNpr1 antagonist inactive and NIH3T3 tox inconclusive.
`Cc1cc(=O)n(CC(=O)Nc2ccc(C(C)C)cc2)c(N2CCOCC2)n1` gave HEK cytotox inconclusive, FLuc inh inactive, hNpr1 antagonist inactive and NIH3T3 tox inconclusive.
COc1ccc(-c2ccnc(N[C@H]3CO[C@H]4[C@@H]3OC[C@H]4OC(=O)Nc3cccc(C(F)(F)F)c3)n2)cc1 was read as HEK cytotox inconclusive, FLuc inh inactive, hNpr1 antagonist inactive and NIH3T3 tox inconclusive.
C#CCN[C@H]1C[C@@H]2c3[nH]c4ccccc4c3C[C@@H](C(=O)OC)N2[C@H](c2ccc(F)cc2)C1 was read as HEK cytotox 28µM, FLuc inh inactive, hNpr1 antagonist inactive and NIH3T3 tox inconclusive.
Screening Cc1nn(-c2ccccc2)c2c1C(C)N(CC1CN(C(=O)c3ccc(Cl)nc3)C1)C2=O (centres undefined) returned HEK cytotox inactive and NIH3T3 tox inconclusive.
Screening Cc1c(-c2ccc(F)cc2)[nH]c2ccc(CNCc3cnn(C)c3)cc12 returned HEK cytotox 40µM, FLuc inh inconclusive, hNpr1 antagonist inactive and NIH3T3 tox 40µM.
Screening Cn1cc(CN2C[C@@H](F)[C@@H](OCc3nc4ncccc4[nH]3)C2)c2ccccc21 returned HEK cytotox 89µM, FLuc inh inactive, hNpr1 antagonist inactive and NIH3T3 tox inconclusive.
Screening CC(C)(C)CC(=O)N1CCC2(CC1)C(=O)N(CC(=O)Nc1ccccc1)CN2c1ccccc1 returned HEK cytotox inconclusive, FLuc inh inactive, hNpr1 antagonist inactive and NIH3T3 tox inconclusive.
CSc1ccc(-c2noc(-c3ncn4c3COC(c3ccc(F)cc3)C4)n2)cc1 (centres undefined) was read as HEK cytotox 32µM, FLuc inh inactive, hNpr1 antagonist inactive and NIH3T3 tox 25µM.
O=C(NCc1ccc(Cl)cc1)c1ccc2nnc(-c3cccc(C(F)(F)F)c3)n2c1 was read as HEK cytotox 14µM and NIH3T3 tox inconclusive.
Screening O=C(NCc1nnc2c(-c3nc(C4CC4)no3)cccn12)c1ccccc1Cl returned HEK cytotox inactive, FLuc inh inactive, hNpr1 antagonist inactive and NIH3T3 tox inactive.
Screening O=C(Nc1ccccc1)N1CCC(C(=O)N2CCC(c3ccccc3)CC2)CC1 returned HEK cytotox inactive and NIH3T3 tox inconclusive.
Screening COc1cncc(Nc2ncc(-c3ccccc3OC)c3c2OCC3)c1 returned HEK cytotox inconclusive, FLuc inh inactive, hNpr1 antagonist inactive and NIH3T3 tox 71µM.
Screening O=C(C1CCCC1)N1CCC(Cc2noc(C3CCOCC3)n2)C1 (centres undefined) returned HEK cytotox inactive and NIH3T3 tox inactive.
`OC(c1cccc(C(F)(F)F)c1)c1nc(Nc2ccc(N3CCOCC3)cc2)n[nH]1` (centres undefined) gave HEK cytotox inconclusive, FLuc inh 35.5µM, hNpr1 antagonist inconclusive and NIH3T3 tox inactive.
COC(=O)CNC(=O)c1cn2cc(-c3ccccc3)sc2n1 was read as HEK cytotox inactive and NIH3T3 tox inconclusive.
`O=C(c1ccc2[nH]ccc2c1)N1CCC(n2cc(-c3nc(-c4ccccc4)no3)nn2)C1` (centres undefined) gave HEK cytotox 15.8µM, FLuc inh inconclusive, hNpr1 antagonist 7.94µM and NIH3T3 tox inconclusive.
Cc1nc(CC(=O)NCc2ccc3[nH]c(-c4ccc(F)cc4)c(C)c3c2)cs1 was read as HEK cytotox inconclusive, FLuc inh 35µM, hNpr1 antagonist inconclusive and NIH3T3 tox inconclusive.
Screening COc1cccc(-c2cc(C(=O)NC3CCC3)c3cnn(C)c3n2)c1 returned HEK cytotox 79.4µM and NIH3T3 tox inconclusive.
Screening O=C(Nc1cnc(-c2cccc(Cl)c2)nc1)c1nccc2ccccc12 returned HEK cytotox inconclusive, FLuc inh inactive, hNpr1 antagonist inactive and NIH3T3 tox inconclusive.
For Cc1nn(-c2ccc(C(C)C)cc2)c(C)c1[C@@H]1C=C[C@@H](NC(=O)Nc2ccc(Cl)cc2)C1 the results were HEK cytotox inconclusive, FLuc inh inactive, hNpr1 antagonist inactive and NIH3T3 tox inconclusive.
O=C1CN(C(=O)OCc2ccccc2)CC(O)CN1Cc1ccc2c(c1)OCO2 (centres undefined) was read as HEK cytotox inactive and NIH3T3 tox inconclusive.
`Cc1ccc2nc(CO[C@H]3CN(c4ccc(C#N)cn4)C[C@H]3F)[nH]c2c1` gave HEK cytotox inactive, FLuc inh inactive, hNpr1 antagonist inactive and NIH3T3 tox inactive.
Screening O[C@H]1[C@H](NCC2CCCCC2)[C@H]2CO[C@H](O2)[C@@H]1N1CCC(Cc2ccccc2)CC1 returned HEK cytotox 40µM, FLuc inh inactive, hNpr1 antagonist inactive and NIH3T3 tox 32µM.
CCOc1ccccc1CN1CCC2(CCN(C(=O)C3CCCC3)CC2)Oc2ccccc21 was read as HEK cytotox 35µM, FLuc inh inactive, hNpr1 antagonist inactive and NIH3T3 tox inconclusive.
For CC(C)(C)OCC1CN(Cc2ccccc2)[S+](=O)([O-])c2cnccc2O1 (centres undefined) the results were HEK cytotox inconclusive and NIH3T3 tox inactive.
For COc1ccc(CN2CCC3(C2)C(=NC2CCCC2)NC(=O)N3c2cccc(OC)c2)cc1 (centres undefined) the results were HEK cytotox inconclusive and NIH3T3 tox inactive.
For CC1=C[C@@H](CNCc2ccncc2)[C@H](C(C)C)C[C@H]1Cc1nnc(-c2ccc(C)cc2)o1 the results were HEK cytotox inconclusive, FLuc inh inactive, hNpr1 antagonist inconclusive and NIH3T3 tox inconclusive.
